Test results published in PubChem BioAssay (NCATS).
Results filed as inconclusive are left out. Entries that show only a call come without a potency. Values without a mark were called inactive. Activity calls are given as the source filed them. Calls come from the whole dose curve; as a rule, active = well fitted curve in the direction sought with a large enough effect; inconclusive = small, poorly fitted or top-dose-only effect, or another doubt; inactive = no such curve, though single readings can be large; an effect the other way counts as inactive or inconclusive.

Tests used:
[1] = BET inhibitor-based combinations targeting novel dependencies in MECOM-rearranged (r) AML: SET-2 cell line (AID 2202231); conditions: SET-2 AML cells viability, CellTiter-Glo luminescence, 48 h; viability: stronger effect = lower value, concentration not given here; note: nearly all actives have a fitted effect of over 35% in size
Outline: (§1)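 A 48 hr incubation preceded viability reading by CellTiter-Glo, with 15 min room-temperature development. Dose series had 11 points; normalization used DMSO and empty wells; AUC was computed and mean-centered per line as Z-AUC.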

[2] = BET inhibitor-based combinations targeting novel dependencies in MECOM-rearranged (r) AML: OCI-AML3 cell line (AID 2202232); conditions: Potency: OCI-AML3 viability; note: nearly all actives have a fitted effect of over 35% in size
Outline: as §1

[3] = BET inhibitor-based combinations targeting novel dependencies in MECOM-rearranged (r) AML: MV-4-11 cell line (AID 2202233); note: nearly all actives have a fitted effect of over 45% in size
Outline: (§2)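 Each compound is tested in an 11-point concentration series against 500 seeded cells/well for 48 hr. The luminescent viability signal is normalized to DMSO and blank wells, then reduced to AUC and a cell-line-centred Z-AUC.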

[4] = BET inhibitor-based combinations targeting novel dependencies in MECOM-rearranged (r) AML: HNT-34 cell line (AID 2202234); note: nearly all actives have a fitted effect of over 35% in size
Outline: as §2

[5] = BET inhibitor-based combinations targeting novel dependencies in MECOM-rearranged (r) AML: UCSD-AML1 cell line (AID 2202235); note: nearly all actives have a fitted effect of over 40% in size
Outline: as §2

[6] = BET inhibitor-based combinations targeting novel dependencies in MECOM-rearranged (r) AML: AML-191 cell line (AID 2202236; note: nearly all actives have a fitted effect of over 35% in size)
Outline: as §1

[7] = BET inhibitor-based combinations targeting novel dependencies in MECOM-rearranged (r) AML: AML-194 cell line (AID 2202237; note: nearly all actives have a fitted effect of over 40% in size)
Outline: as §1
Potency is the fitted concentration of half-maximal effect.

SMILES | viability [1] [%] | Potency [2] | Potency [3] | Potency [4] | Potency [5] | Potency [6] | Potency [7] | Potency [1]
CC1(C)CC[C@]2(C(=O)O)CC[C@]3(C)C(=CC[C@@H]4[C@@]5(C)C[C@@H](O)[C@H](O)C(C)(C)[C@@H]5CC[C@]43C)[C@@H]2C1 | 102 | inactive | inactive | inactive | inactive | inactive | inactive | 
CC1(C)O[C@@H]2C[C@H]3[C@@H]4C[C@H](F)C5=CC(=O)C=C[C@]5(C)[C@H]4[C@@H](O)C[C@]3(C)[C@]2(C(=O)CO)O1 | 108 | inactive | inactive | inactive | inactive |  | inactive | 
O=c1cc(O)c(Cl)c[nH]1 | 115 | inactive | inactive | inactive | inactive | inactive | inactive | 
COc1cc([C@@H]2c3cc4c(cc3[C@@H](O[C@@H]3O[C@@H]5CO[C@@H](c6cccs6)O[C@H]5[C@H](O)[C@H]3O)[C@H]3COC(=O)[C@H]23)OCO4)cc(OC)c1O |  | 0.263 µM (active) | 0.0468 µM (active) | 0.235 µM (active) | 0.132 µM (active) | 0.332 µM (active) | 0.372 µM (active) | 1.18 µM (active)
CN(C)C(=O)COC(=O)Cc1ccc(OC(=O)c2ccc(N=C(N)N)cc2)cc1 | 115 | inactive | inactive | inactive | inactive | inactive | inactive | 
O=C(Nc1cc(Oc2cc(F)c(NC(=O)C3(C(=O)Nc4ccc(F)cc4)CC3)cc2F)ccn1)C1CC1 |  | 11.8 µM (active) | 0.235 µM (active) | 7.42 µM (active) | 14.8 µM (active) |  | 14.8 µM (active) | 11.8 µM (active)
C[C@H]1O[C@H](O[C@H]2[C@H](O)[C@@H](O)[C@@H](O[C@H]3[C@H](O)[C@@H](O)C(O)O[C@@H]3CO)O[C@@H]2CO)[C@H](O)[C@@H](O)[C@@H]1N[C@H]1C=C(CO)[C@@H](O)[C@H](O)[C@H]1O (stereo not given in full) | 101 | inactive | inactive | inactive | inactive |  | inactive | 
COc1ccc([C@@H]2CC(=O)c3c(O)cc(O[C@@H]4O[C@H](CO[C@@H]5O[C@@H](C)[C@H](O)[C@@H](O)[C@H]5O)[C@@H](O)[C@H](O)[C@H]4O)cc3O2)cc1O | 119 | inactive | inactive | inactive | inactive |  | inactive | 
CC(C)[C@H]1C(=O)N[C@@H](CCCN=C(N)N)C(=O)NCC(=O)N[C@@H](CC(=O)O)C(=O)N[C@H](Cc2ccccc2)C(=O)N1C | 124 | inactive | inactive | inactive | inactive | inactive | inactive | 
CC(C)(CO)n1cc(C(=O)c2cncc(NC(=O)Cc3ccc(Cl)cn3)c2)c2cnc(N)nc21 | 125 | inactive | 7.42 µM (active) | inactive | inactive |  | 0.0833 µM (active) | 
CCOCOC[C@H](C[C@H](C)C(=O)NO)NC(=O)c1ccc(Oc2ccccc2)cc1 | 117 | 23.5 µM (active) | inactive | 26.3 µM (active) | inactive |  | inactive | 
Cc1ccc(-n2[nH]c(C)c(N=Nc3cccc(-c4cccc(C(=O)O)c4)c3O)c2=O)cc1C | 109 | inactive | inactive | inactive | inactive |  | inactive | 
CC(=O)c1cc2c(o1)C(=O)c1ccccc1C2=O |  | 2.63 µM (active) | 0.833 µM (active) | 2.35 µM (active) | 2.95 µM (active) | 2.35 µM (active) | 2.35 µM (active) | 2.63 µM (active)
CC1(C)OC2=C(C(=O)c3ccccc3C2=O)[C@H](NCc2ccccc2)[C@@H]1O |  | 11.8 µM (active) | 8.33 µM (active) | 7.42 µM (active) | 9.34 µM (active) |  | 7.42 µM (active) | 6.61 µM (active)
Cc1[nH]cnc1CN1CCN(C(=O)N[C@@H](CC(C)C)C(=O)O)[C@@H](Cc2ccccc2)C1=O | 123 | 6.61 µM (active) | inactive | inactive | inactive |  | inactive | 
C[C@]12CC[C@H](O)CC1=CC[C@@H]1[C@@H]2CC[C@]2(C)C(c3cccnc3)=CC[C@@H]12 | 107 | inactive | inactive | inactive | inactive | inactive | inactive | 
COc1cc(NS(C)(=O)=O)ccc1Nc1c2ccccc2nc2ccccc12 |  | 0.372 µM (active) | 0.0661 µM (active) | 0.372 µM (active) | 0.417 µM (active) | 0.742 µM (active) | 0.742 µM (active) | 2.09 µM (active)
